In all, about 39,000 compounds went through this assay and about 1,500 (3.8%) were called active. The full list was thinned out, with actives kept by preference.

This assay has as its system HSkMC (human skeletal muscle cells). The experiment in a line: cytotoxicity call (relative viability < 0.9). The settings on record: 10 µM.
In the case of `C[C@@H]1CCCCO[C@@H](CN(C)S(=O)(=O)c2cn(C)cn2)[C@@H](C)CN([C@@H](C)CO)C(=O)c2cc(NC(=O)Nc3ccc(C(F)(F)F)cc3)ccc2O1`, the cytotoxicity call is “inactive”.
Under `COc1ccc(NC(=O)N(C)C[C@@H]2OCCCC[C@H](C)Oc3ccc(NC(=O)Nc4cccc5ccccc45)cc3C(=O)N([C@H](C)CO)C[C@@H]2C)cc1` stands “inactive”; under `C=CCC[C@@H](Cc1ccc(F)cc1)C(=O)OC[C@@H]1CCCN1C(=O)[C@@H](CC=C)CC(=O)N(CCO)Cc1ccccc1`, “inactive”; under `CCCCc1oc2ccccc2c1C(=O)c1cc(I)c(OCCN(CC)CC)c(I)c1.Cl`, “inactive”.
In the case of `COc1ccc(NC(=O)N(C)C[C@@H]2Oc3ccc(NC(=O)CCCN(C)C)cc3CC(=O)N([C@H](C)CO)C[C@H]2C)cc1`, the cytotoxicity call was “inactive”.
As to `C[C@@H]1CN([C@@H](C)CO)C(=O)c2cc(N(C)C)ccc2O[C@H]1CN(C)S(C)(=O)=O`, the cytotoxicity call was “inactive”.
The result for `C[C@H](CO)N1C[C@H](C)[C@H](CN(C)C(=O)Nc2ccnc(N3CCOCC3)c2)OCc2cn(nn2)CCCC1=O` reads “inactive”.
With `CC[C@@H](C)CCCCC(=O)N[C@@H](CCN)C(=O)N[C@H](C(=O)N[C@@H](CCN)C(=O)N[C@H]1CCNC(=O)[C@H]([C@@H](C)O)NC(=O)[C@H](CCN)NC(=O)[C@H](CCN)NC(=O)[C@H](CC(C)C)NC(=O)[C@@H](Cc2ccccc2)NC(=O)[C@@H](CCN)NC1=O)[C@@H](C)O`, the cytotoxicity call was “inactive”.
`C[C@@H]1CN([C@H](C)CO)C(=O)c2cc(NC(=O)Nc3cccc4ccccc34)ccc2O[C@H]1CN(C)Cc1ccc(Oc2ccccc2)cc1`: the cytotoxicity call was “inactive”.
Consider `C[C@@H]1CN([C@H](C)CO)C(=O)c2cc(NC(=O)Nc3ccc(C(F)(F)F)cc3)ccc2O[C@@H](C)CCCCO[C@H]1CN(C)Cc1ccc(C(F)(F)F)cc1`, for which the cytotoxicity call was “active”.
Under `O=C(O)C1CCC1` stands “inactive”; under `COc1ccc(NC(=O)Nc2ccc3c(c2)C(=O)N([C@H](C)CO)C[C@@H](C)[C@@H](CN(C)Cc2ccc(Cl)c(Cl)c2)OCCCC[C@H](C)O3)cc1`, “inactive”; under `COc1ccc(N2C(=O)C[C@@H](c3ccc(Br)cc3)[C@H]2C(=O)Nc2cccc3cccnc23)cc1`, “inactive”.
In the case of `Cc1ccc(Nc2ncc3c(n2)N(C)C(=O)N(c2cc(NC(=O)c4cccc(C(F)(F)F)c4)ccc2C)C3)cn1`, the cytotoxicity call is “active”.
As for `Cc1ccc(S(=O)(=O)N(C)C[C@@H]2OCCCC[C@H](C)Oc3ccc(NS(=O)(=O)c4ccc(Cl)cc4)cc3C(=O)N([C@H](C)CO)C[C@@H]2C)cc1`, the cytotoxicity call was “inactive”.
With `C[C@@H]1CN([C@@H](C)CO)C(=O)Cc2cc(NC(=O)CCN3CCOCC3)ccc2O[C@H]1CN(C)Cc1ccccc1`, the cytotoxicity call is “inactive”.
Regarding `CC(C)NC(=O)Nc1ccc2c(c1)C(=O)N([C@@H](C)CO)C[C@@H](C)[C@H](CN(C)Cc1ccc3c(c1)OCO3)O2`, the cytotoxicity call was “inactive”.
Under `COc1ccc(S(=O)(=O)Nc2ccc3c(c2)CC(=O)N([C@@H](C)CO)C[C@@H](C)[C@H](CN(C)C(=O)NC(C)C)O3)cc1` stands “inactive”; under `C[C@H]1CN([C@@H](C)CO)C(=O)c2cccc(NS(C)(=O)=O)c2O[C@@H]1CN(C)S(=O)(=O)c1ccccc1`, “inactive”.
Turning to `C[C@@H]1CN([C@@H](C)CO)C(=O)c2cc(NS(=O)(=O)c3ccc(F)cc3)ccc2O[C@@H](C)CCCCO[C@H]1CN(C)Cc1ccc(C(=O)O)cc1`, the cytotoxicity call was “inactive”.
Take `O=C(C[C@@H]1CC[C@H]2[C@@H](COC[C@H](O)CN2C(=O)Nc2cc(Cl)cc(Cl)c2)O1)N1CCOCC1`: the cytotoxicity call is “inactive”.
With `COc1ccc(CN(C)C[C@@H]2Oc3ccc(NC(=O)Nc4ccc(C(F)(F)F)cc4)cc3CC(=O)N([C@H](C)CO)C[C@H]2C)cc1`, the cytotoxicity call was “inactive”.
For `C[C@H](CO)N1C[C@H](C)[C@H](CN(C)C(=O)Nc2ccc(F)cc2)Oc2ccc(NS(=O)(=O)c3cn(C)cn3)cc2CC1=O`, the cytotoxicity call is “inactive”.
Take `C[C@H]1CCCCO[C@H](CN(C)C(=O)Nc2ccc3c(c2)OCO3)[C@@H](C)CN([C@@H](C)CO)C(=O)c2cc(NC(=O)CCC(F)(F)F)ccc2O1`: the cytotoxicity call was “inactive”.
Regarding `C[C@@H]1CN([C@@H](C)CO)C(=O)Cc2cc(NC(=O)Cc3cn(C)c4ccccc34)ccc2O[C@@H]1CN(C)S(=O)(=O)c1cn(C)cn1`, the cytotoxicity call is “inactive”.
Under `C[C@H](CO)N1C[C@H](C)[C@H](CN(C)CC2CCCCC2)Oc2c(NC(=O)c3nc4ccccc4s3)cccc2C1=O` stands “inactive”; under `NCc1ccc(-n2cccn2)cc1`, “inactive”; under `C[C@H](CO)N1C[C@H](C)[C@H](CN(C)CC2CC2)OCCCC[C@H](C)Oc2ccc(NC(=O)Nc3cccc4ccccc34)cc2C1=O`, “inactive”.
The result for `COc1ccccc1C#Cc1ccc2c(c1)O[C@H](CN(C)Cc1cncnc1)[C@H](C)CN([C@H](C)CO)S2(=O)=O` reads “inactive”; that for `C[C@@H]1CN([C@@H](C)CO)C(=O)Cc2cc(NS(=O)(=O)c3ccc(F)cc3)ccc2O[C@H]1CN(C)Cc1ccc(Cl)c(Cl)c1`, “inactive”; that for `CC(C)(C)[S@@](=O)N1Cc2cc(C(=O)NCCc3ccncc3)nc(-c3cccc(-c4ccccc4)c3)c2[C@H]1CCO`, “active”.
On to `C[C@H]1CN([C@@H](C)CO)C(=O)c2cc(NC(=O)CCCN(C)C)ccc2O[C@@H]1CN(C)Cc1ccc(Oc2ccccc2)cc1`, for which the cytotoxicity call is “inactive”.
As to `COc1ccc(NC(=O)Nc2cccc3c2O[C@@H](CN(C)Cc2ccc(Cl)c(Cl)c2)[C@H](C)CN([C@H](C)CO)C3=O)cc1`, the cytotoxicity call was “inactive”.
For the compound `Cc1ccc(S(=O)(=O)N[C@@H]2CC[C@@H](CC(=O)N3CCC(Cc4ccccc4)CC3)O[C@H]2CO)cc1`, the cytotoxicity call was “inactive”.
Under `C[C@H]1CN([C@@H](C)CO)C(=O)Cc2cc(NC(=O)Nc3ccccc3)ccc2O[C@H]1CN(C)Cc1ccc(C(F)(F)F)cc1` stands “active”; under `C[C@@H]1CCCCO[C@@H](CN(C)C(=O)CCC(F)(F)F)[C@H](C)CN([C@H](C)CO)C(=O)c2cc(NC(=O)c3ccccc3)ccc2O1`, “inactive”; under `Cc1ccc(F)c(S(=O)(=O)N2[C@@H]3CC[C@@H](C3)[C@H]2c2nc3cccc(OCc4ccc(F)cc4)c3[nH]2)c1`, “inactive”.
As to `C=CCC[C@H](Cc1ccc(F)cc1)C(=O)OC[C@H]1CCCN1C(=O)[C@H](CC=C)CC(=O)N(CCO)Cc1ccccc1`, the cytotoxicity call is “inactive”.
With `CN1C(=O)c2cc(NC(=O)Nc3ccccc3F)ccc2OC[C@H]2O[C@@H](CC(=O)Nc3cccc(Cl)c3)CC[C@@H]21`, the cytotoxicity call is “inactive”.
Consider `C[C@@H]1CN([C@H](C)CO)C(=O)c2cccc(NC(=O)Nc3ccc4c(c3)OCO4)c2O[C@H]1CN(C)Cc1ccc(-c2ccccc2)cc1`, for which the cytotoxicity call was “inactive”.
With `C[C@@H]1CCCCO[C@@H](CN(C)C(=O)Nc2ccc(C(F)(F)F)cc2)[C@H](C)CN([C@H](C)CO)C(=O)c2cc(NC(=O)Cc3ccccc3)ccc2O1`, the cytotoxicity call was “inactive”.
In the case of `Cc1noc(C)c1NC(=O)N(C)C[C@H]1Oc2ccc(NC(=O)Nc3cccc4ccccc34)cc2C(=O)N([C@@H](C)CO)C[C@H]1C`, the cytotoxicity call was “inactive”.
As to `Cn1cc(-c2[nH]c3cc(NC(=O)[C@H](N)C4CCCCC4)cc4c3c2C=NNC4=O)cn1`, the cytotoxicity call was “active”.
Under `C[C@@H]1CN([C@H](C)CO)C(=O)c2cc(NC(=O)Nc3ccc(C(F)(F)F)cc3)ccc2O[C@H]1CN(C)Cc1ccc(-c2ccccc2)cc1` stands “active”; under `CCCNC(=O)Cc1nnc[nH]1`, “inactive”.
With `C[C@H]1CCCCO[C@@H](CN(C)Cc2ccccc2)[C@@H](C)CN([C@@H](C)CO)C(=O)c2cc(NC(=O)Nc3ccc(C(F)(F)F)cc3)ccc2O1`, the cytotoxicity call was “active”.
As to `Cc1cn(CCN2CCN(c3ccccc3-c3cc(C#N)cc(C(=O)NCCCN4CCCC4)c3)CC2)c2ccccc12`, the cytotoxicity call was “active”.
`NCc1ccccc1-c1ccsc1`: the cytotoxicity call is “inactive”.
In the case of `O=C(Nc1ccc(Oc2ccc(Cl)cc2)c(Cl)c1)c1cc(I)cc(I)c1O`, the cytotoxicity call was “active”.
Regarding `CN(C)[C@@H](CN)c1cccn1C`, the cytotoxicity call is “inactive”.
`CC(C)(C)[S@](=O)N1Cc2cc(C(=O)N[C@H]3CCN(Cc4ccccc4)C3)nc(-c3cccc(-c4cccnc4)c3)c2[C@@H]1CCO`: the cytotoxicity call was “inactive”.
Regarding `C[C@@H]1CN([C@@H](C)CO)C(=O)c2cc(NC(=O)NC3CCCCC3)ccc2O[C@@H](C)CCCCO[C@H]1CN(C)CC1CCCCC1`, the cytotoxicity call is “inactive”.
Under `Cc1ccc(S(=O)(=O)Nc2ccc3c(c2)C(=O)N([C@@H](C)CO)C[C@@H](C)[C@H](CN(C)CC2CCCCC2)OCCCC[C@H](C)O3)cc1` stands “inactive”.
Regarding `COc1ccc(S(=O)(=O)Nc2ccc3c(c2)C(=O)N([C@@H](C)CO)C[C@@H](C)[C@@H](CN(C)C(=O)NC2CCCCC2)OCCCC[C@H](C)O3)cc1`, the cytotoxicity call is “inactive”.
`C[C@H](CO)N1C[C@H](C)[C@H](CN(C)Cc2ccc(C(=O)Nc3ccccc3N)cc2)Oc2ccc(NC(=O)Cc3cn(C)c4ccccc34)cc2CC1=O`: the cytotoxicity call was “active”.
For `C[C@H](CO)N1C[C@H](C)[C@@H](CN(C)C(=O)Nc2cccc3ccccc23)Oc2c(NS(=O)(=O)c3cccs3)cccc2C1=O`, the cytotoxicity call was “inactive”.
Take `O=C(C[C@H]1CC[C@H]2[C@@H](COC[C@@H](O)CN2S(=O)(=O)c2ccc(Cl)cc2)O1)N[C@H]1CCN(Cc2ccccc2)C1`: the cytotoxicity call was “inactive”.
Turning to `C[C@@H]1CN([C@H](C)CO)C(=O)Cc2cc(NC(=O)Nc3ccc4c(c3)OCO4)ccc2O[C@@H]1CN(C)Cc1ccc(C(F)(F)F)cc1`, the cytotoxicity call was “active”.
The result for `C[C@H]1CN([C@@H](C)CO)C(=O)c2ccccc2-c2ccccc2CO[C@H]1CN(C)Cc1ccc(Cl)c(Cl)c1` reads “active”.
In the case of `N#C[C@H]1NCc2cnnn2Cc2ccccc21`, the cytotoxicity call was “inactive”.
On to `C[C@@H]1CN([C@H](C)CO)C(=O)Cc2cc(NC(=O)CCCN(C)C)ccc2O[C@H]1CN(C)Cc1ccc(Oc2ccccc2)cc1`, for which the cytotoxicity call is “inactive”.
The result for `C[C@@H]1CN([C@@H](C)CO)C(=O)Cc2cc(NC(=O)Nc3ccc(C(F)(F)F)cc3)ccc2O[C@@H]1CN(C)C(=O)Nc1ccc(C(F)(F)F)cc1` reads “active”; that for `O=C(O)C[C@@H](O)C(=O)O`, “inactive”.
Under `C[C@H](CO)N1C[C@H](C)[C@@H](CN(C)Cc2ccc(C(F)(F)F)cc2)OCCCC[C@H](C)Oc2ccc(NC(=O)Nc3ccccc3)cc2C1=O` stands “inactive”; under `COc1cccc(S(=O)(=O)N(C)C[C@@H]2OCc3cn(nn3)CCCC(=O)N([C@H](C)CO)C[C@@H]2C)c1`, “inactive”; under `C[C@H](CO)N1C[C@H](C)[C@H](CN(C)S(=O)(=O)c2ccc(C(F)(F)F)cc2)OCc2ccccc2-c2c(n(C)c3ccccc23)C1=O`, “inactive”.
Regarding `Cc1noc(C)c1S(=O)(=O)N(C)C[C@H]1OCCCC[C@@H](C)Oc2ccc(NC(=O)Nc3ccccc3)cc2C(=O)N([C@H](C)CO)C[C@@H]1C`, the cytotoxicity call was “inactive”.
With `C[C@@H]1CN([C@@H](C)CO)C(=O)Cc2cc(NC(=O)C3CC3)ccc2O[C@H]1CN(C)Cc1ccc2c(c1)OCO2`, the cytotoxicity call was “inactive”.

(Values after the antibiotic and cytotoxicity screens of Wong et al. (2023).)
